Common to all, as to assay: NCI-60 one-dose screen, 48 h (100 = growth as untreated, 0 = no growth, -100 = all killed)
Assay [1] has as its system NCI-H23 lung. The note with it: 10 µM unless noted.
In assay [2] the test system is NCI-H226 lung. The note with it: 10 µM unless noted.
The subject of assay [3] is NCI-H322M lung. To be noted: 10 µM unless noted.
The test system of assay [4] is HOP-62 NSCLC. To be noted: 10 µM unless noted.
Assay [5] deals with NCI-H460 lung. To be noted: 10 µM unless noted.
Assay [6] concerns HOP-92 NSCLC. To be noted: 10 µM unless noted.
Assay [7] concerns NCI-H522 lung. The note with it: 10 µM unless noted.
In assay [8] the test system is A549/ATCC NSCLC. To be noted: 10 µM unless noted.
For assay [9], the system named is 786-0 renal. The note with it: 10 µM unless noted.
Assay [10] has as its system COLO 205 colon. To be noted: 10 µM unless noted.
In assay [11] the test system is DU-145 prostate. The note with it: 10 µM unless noted.
For assay [12], the system named is K-562 leukemia. To be noted: 10 µM unless noted.
The subject of assay [13] is MALME-3M melanoma. To be noted: 10 µM unless noted.
For assay [14], the system named is MDA-MB-231 breast. To be noted: 10 µM unless noted.
In assay [15] the test system is RXF 393 renal. To be noted: 10 µM unless noted.
In assay [16] the test system is SF-268 CNS. To be noted: 10 µM unless noted.
The subject of assay [17] is SF-295 CNS. To be noted: 10 µM unless noted.
For assay [18], the system named is SF-539 CNS. To be noted: 10 µM unless noted.
In assay [19] the test system is UACC-257 melanoma. The note with it: 10 µM.
Assay [20] relates to M14 melanoma. To be noted: 10 µM unless noted.

This is part of a sample that, as a whole, favours compounds with a hit. Of some 83,000 tested, about 20% had one in any assay.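 Assay: single dose, 48 h. Readout: percent growth (0 = no net growth; negative = cell death). Active: <10.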 A number with no mark means an inactive call. Calls of active or inactive are those of the source.

For the molecule `O=C(O)Cc1ccc2c(c1)Cc1cccnc1O2`, the growth in assay [1] is 98.9%; in assay [2], 91.7%; in [3] it was 109%; in [4], 106%; in [5] it was 105%; in assay [6] it was 112%. The growth was 95.7% in assay [7]; 96.1% in assay [8]; 98% in assay [9]; 111% in [10]; 107% in assay [11]; 114% in [12]. Besides, the growth in [13] was 98.5%; in assay [14], 111%; in assay [15], 91.2%; in assay [16], 103%; in assay [17] it was 108%; in [18], 99.7%. The growth is 106% in [19] and 103% in [20].

In the case of `COc1cc(CNC(=O)CCSc2nc3ccccc3c(=O)n2Cc2cc(OC)c(OC)c(OC)c2)cc(OC)c1OC`, the growth is 51.6% in assay [1]; 70% in assay [2]; 60.1% in assay [3]; 29.3% in assay [4]; 13.7% in assay [5]; 44.6% in assay [6]. Moreover, the growth in assay [7] is 10.2%; in assay [8], 35%; in assay [9], 56.1%; in assay [10], 25.8%; in [11] it was 58.1%; in [12] it was 8.67% (active). Also, the growth was 40.9% in assay [13]; 46% in assay [14]; 43.6% in [15]; 50.4% in assay [16]; 36.6% in assay [17]; 25.4% in [18]. Further, the figures for the growth in assay [19] and in assay [20] were 59.1% and 6.56% (active), respectively.

Consider `Nc1c(C(=O)c2ccc(F)cc2)sc2nc3c(cc12)CCCC3`, for which the growth in [1] was 77.9%; in assay [2], 85.4%; in assay [3] it was 81.3%; in [4], 91.1%; in [5], 90.3%; in [6], 61.3%. Moreover, the growth in assay [7] was -2.9% (active); in assay [8], 70.9%; in [9] it was 85.3%; in [10] it was 84.8%; in assay [11], 77.9%; in assay [12] it was 25.8%. Also, the growth in assay [13] was 31.7%; in assay [14], 85.7%; in [15], 56%; in [16] it was 87.4%; in [17], 72.6%; in [18], 95.3%. For the same molecule, the growth was 95% in assay [19] and 71% in assay [20].

With `O=C(CN1CCN(c2cc3c(cc2F)c(=O)c(C(=O)O)cn3C2CC2)CC1)Nc1ccc(C(=O)/C=C/c2ccccc2)cc1`, the growth in [1] is 24%; in assay [2], 57.4%; in [3], 73.7%; in assay [4] it was 59.4%; in assay [5], 7.12% (active); in assay [6] it was 14.9%. The growth in assay [7] is 10.6%; in assay [8], 4.12% (active); in assay [9], 23.2%; in [10], 108%; in assay [11], 43.1%; in [12] it was 14.2%. Besides, the growth in assay [13] was 51%; in assay [14], 55.1%; in assay [15], 41.7%; in [16] it was 37%; in [17], 15.2%; in assay [18] it was 26.2%. The figures for the growth in assay [19] and in assay [20] were 61.1% and 31.8%, respectively.

Turning to `COc1ccc(-c2nc3sccn3c2-c2ccnc(NCCCNS(=O)(=O)c3ccc(F)cc3)n2)cc1`, the growth in [1] was 1.5% (active); in [2], -4.69% (active); in [3] it was 41.2%; in assay [4] it was 30.9%; in assay [5] it was 19.5%; in assay [6], 44.2%. Besides, the growth in assay [7] is -1.46% (active); in [8] it was 14%; in assay [9] it was 35.5%; in assay [10], 1.87% (active); in assay [11], 10.9%; in assay [12], 14.2%. The growth in assay [13] was 12.7%; in [14], 43.2%; in [15], 52.9%; in assay [16] it was 17.2%; in assay [17], 12.9%; in assay [18], 28.4%. Also, the figures for the growth in assay [19] and in assay [20] were 26.1% and 12.4%, respectively.

Turning to `CCn1cc(C(=O)O)c(=O)c2cc(F)c(N3CCN(S(=O)(=O)c4ccc(OC)c(OC)c4)CC3)cc21`, the growth was 99.6% in [1]; 95.9% in assay [2]; 102% in assay [3]; 100% in [4]; 108% in [5]; 91.5% in assay [6]. Also, the growth in [7] is 90.6%; in [8], 105%; in [9] it was 99.5%; in assay [10], 99.3%; in assay [11], 108%; in assay [12], 101%. Besides, the growth is 93.6% in [13]; 103% in assay [14]; 109% in assay [15]; 88.9% in [16]; 93.8% in assay [17]; 90.8% in [18]. In addition, the growth in [19] was 106%; in assay [20], 44.1%.

As to `O=S(=O)(O)CCl`, the growth in assay [1] is 97.2%; in assay [2] it was 106%; in [3], 105%; in assay [4], 112%; in assay [5], 113%; in assay [6] it was 106%. Moreover, the growth in assay [7] is 77.8%; in assay [8] it was 103%; in assay [9], 99.1%; in assay [10] it was 113%; in assay [11] it was 109%; in [12], 94.6%. Moreover, the growth in assay [13] was 102%; in assay [14] it was 108%; in assay [15], 107%; in [16] it was 100%; in assay [17], 102%; in assay [18], 101%. The results for the growth in assay [19] and in [20] were 98.5% and 97.1%, respectively.

(Values after PubChem BioAssay (NCI).)
